Compound activity (PubChem)
The list is not random: actives were taken first. Their share in the collection is about 1.6%.
KCNQ2 enhance = potentiators of rat KCNQ2 potassium channel; CHO-K1 KCNQ2, FluxOR thallium flux fluorescence; active compounds read high; 310,000 compounds, 0.54% hits; Potassium voltage-gated channel subfamily KQT member 2 (Rattus norvegicus), O88943; B-score at 10 µM; AID 2239, 2010;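 active means fluorescence ratio B-score at least 3 SD of library B-scores, with initial fluorescence B-score within 3 of them, cut at about 5.3 in these data; same plate scores as AID 2156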;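 further: B-score of peak minus minimum over baseline fluorescence ratio after K+ and Tl+ stimulus; positive B-score means potentiation of KCNQ2 with more thallium influx and brighter signal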
Target sequence (O88943 whole entry, looked up): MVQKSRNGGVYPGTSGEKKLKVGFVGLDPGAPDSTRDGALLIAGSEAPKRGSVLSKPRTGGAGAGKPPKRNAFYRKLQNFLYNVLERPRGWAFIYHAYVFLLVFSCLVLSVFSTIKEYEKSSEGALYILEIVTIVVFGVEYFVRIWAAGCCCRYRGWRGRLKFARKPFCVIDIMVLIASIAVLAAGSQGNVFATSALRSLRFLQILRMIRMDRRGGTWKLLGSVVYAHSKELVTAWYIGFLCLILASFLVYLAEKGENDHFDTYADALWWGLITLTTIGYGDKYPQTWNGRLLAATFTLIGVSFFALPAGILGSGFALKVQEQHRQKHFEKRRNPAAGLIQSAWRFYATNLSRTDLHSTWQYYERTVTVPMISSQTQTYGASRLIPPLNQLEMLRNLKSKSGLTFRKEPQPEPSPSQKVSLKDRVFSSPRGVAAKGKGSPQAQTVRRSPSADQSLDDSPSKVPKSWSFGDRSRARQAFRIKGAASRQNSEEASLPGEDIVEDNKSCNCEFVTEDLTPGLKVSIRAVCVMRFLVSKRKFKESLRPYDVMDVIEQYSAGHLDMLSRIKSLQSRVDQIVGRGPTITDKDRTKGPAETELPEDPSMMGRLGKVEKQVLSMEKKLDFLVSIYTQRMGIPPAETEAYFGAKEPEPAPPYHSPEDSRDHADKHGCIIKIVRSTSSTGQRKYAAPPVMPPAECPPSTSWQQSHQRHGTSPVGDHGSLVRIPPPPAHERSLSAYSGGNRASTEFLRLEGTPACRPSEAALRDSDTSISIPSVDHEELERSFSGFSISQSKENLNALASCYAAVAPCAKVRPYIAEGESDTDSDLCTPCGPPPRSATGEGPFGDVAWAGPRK
KCNQ2 inh = rat KCNQ2 potassium channel inhibitors, primary screen, cell-based, CHO-K1, FluxOR thallium flux, B-score | Potassium voltage-gated channel subfamily KQT member 2 (Rattus norvegicus), O88943 | 20 min; active compounds read low | B-score at 10 µM | 310,000 compounds, 1.1% hits;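 active means fluorescence ratio B-score at most minus 3 library SDs, with starting brightness B-score within 2 library SDs, cut at about -5.5 in these data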
Hits are given with their value; . = inactive; / = no result given.

SMILES	KCNQ2 enhance	KCNQ2 inh
O=C(NNC(=O)c1ccc(F)cc1F)c1ccc(-n2cnnn2)cc1	/	.
O=C(COC(=O)c1ccc(S(=O)(=O)Nc2ccccc2)cc1)NCCC1=CCCCC1	/	.
Cc1cc(NC(=O)CSc2nnc(COc3cccc(C)c3C)n2Cc2ccco2)no1	.	.
CCCCNC(=O)C1CC(=O)N(CCc2ccc(C)cc2)C1 (stereo not drawn)	.	.
O=C(CCNc1ccc(Cc2ccncc2)cc1)c1cccc([N+](=O)[O-])c1	/	.
O=C(N/C(=C\c1ccccc1)C(=O)N1CCCCC1)c1ccc(Br)o1	/	.
CCN(CC)C(=O)c1sc2nc(-c3cccs3)cc(-c3ccc(Cl)cc3)c2c1N	.	-6.9
COc1ccc(OC)c(NC(=O)Nc2ccc3[nH]ccc3c2)c1	.	.
O=C(/C=C/c1cccc(Br)c1)N1CCN(c2ccccn2)CC1	.	-7.57
Cc1c(C(N)=O)c(-c2ccccc2)nn1-c1ccccc1	.	.
CSCCC(NC(=O)COc1ccccc1)C(=O)OCC(=O)c1ccccc1 (stereo not drawn)	/	.
O=C(NCC1CCCO1)c1cc2c([nH]c3ccccc32)c(-c2cccc(Br)c2)n1 (stereo not drawn)	.	-6.4
Cc1nc2ccccc2c(=O)n1NC(=O)c1ccc([N+](=O)[O-])cc1	/	.
CCCC(=O)N(c1ccc(OCC)cc1)S(=O)(=O)c1ccc2c3c(cccc13)C(=O)N2C	.	.
CCN(CC)Cc1c(C(=O)N/N=C/c2cccs2)nnn1-c1nonc1N	.	.
Cc1ccc(-c2nc(CSCC(=O)N3CCN(c4ccccn4)CC3)c(C)o2)cc1	/	.
C=CCc1cccc(/C=N/NC(=O)c2ccccc2Br)c1O	9.6	.
N#Cc1ccsc1NC(=O)CCN1CCN(C(c2ccccc2)c2ccccc2)CC1	/	.
Cc1ccccc1NC(=O)CSCc1nc(N)nc(Nc2ccccc2C)n1	5.7	.
CN(Cc1ccccc1)c1nc2c(c(=O)n(C)c(=O)n2C)n1CCCc1ccccc1	.	-7.9
CCOc1ccccc1N(CC(=O)NC1CCCC1)S(=O)(=O)c1ccc(C)cc1	/	.
CC(Oc1ccc2c(c1)oc(=O)c1ccccc12)C(=O)NCCN1CCOCC1 (stereo not drawn)	.	.
COc1cc(NC(=S)NCc2cccnc2)cc(OC)c1OC	.	.
CCOc1ccc(NC(=O)C(c2ccccn2)N(C(=O)CCl)c2ccc(F)cc2)cc1 (stereo not drawn)	/	.
CCN(C(=O)COC(=O)c1cccs1)c1c(N)n(Cc2ccccc2)c(=O)[nH]c1=O	.	.
SMILES	KCNQ2 enhance	KCNQ2 inh
COc1cc(NC2=Nc3cccc4cccc2c34)cc(OC)c1OC	.	-6
CCOc1ccc(/C=C2/SC(=O)NC2=S)cc1	26	.
COc1ccc(CCN(C)Cc2nc(-c3cnccn3)no2)cc1OC	.	.
CCCCCN1CC(=O)N2Cc3[nH]c4ccccc4c3C[C@H]2C1=O	/	.
O=C1NC(=S)S/C1=C\c1coc2ccccc2c1=O	.	.
COc1ccc(C(=O)NC(=S)Nc2ccc(CN3CCOCC3)cc2)cc1OC	/	.
O=C(c1ccccc1)N(Cc1ccccc1)Cc1ccccc1	.	-6.32
COc1cc(C(=S)N2CCCCC2)ccc1OCC(=O)N1CCCC1	.	.
CC1CCC(C(C)C)C2=C1C(C#N)(C#N)C(C#N)(C#N)C(c1ccccc1)N2 (stereo not drawn)	.	-7.84
Cc1nn(-c2ccccc2)c(C)c1/C=N\NS(=O)(=O)c1ccc(Cl)cc1	/	.
CCOC(=O)N1CCN(S(=O)(=O)c2ccc(OC)c(C(=O)N3CCCCC3)c2)CC1	.	.
CCc1ccc(C(=O)Nn2c(C)nc3ccccc3c2=O)cc1	.	.
COc1cc(/C=N/NC2=NC(C)(C)Cc3ccccc32)cc(OC)c1OC	.	-5.6
OC(CCN1CCCCC1)(c1ccccc1)C1CCCCC1 (stereo not drawn)	/	.
Cc1cc(/C=N/n2cnnc2)c(C)n1-c1ccc(OCc2ccc(Cl)cc2Cl)cc1	/	.
O=C(C1=C[C@@H](C2CCCCC2)C[C@@H](OCc2ccc(CO)cc2)O1)N1CCN(Cc2ccccc2)CC1	.	-6.5
Cc1cccc(NCc2ccccc2OCc2ccccc2F)c1	.	-5.5
COc1ccccc1CN(C)C(=O)c1sccc1-c1ccccc1	.	-6.5
OC1(c2ccc(Cl)cc2)CN(c2ccccc2)C2=[N+]1CCS2 (stereo not drawn)	.	-7.2
CCCN(CCC)c1nc(-c2ccccn2)nc2ccccc12	/	.
COc1ccccc1-n1c(=S)sc2c(=O)n(Cc3ccco3)c(SC)nc21	.	-6.92
COC(=O)c1cc(S(=O)(=O)NCCCN2CCCC2=O)cn1C	/	.
CCCn1c(NCc2ccccn2)nc2ccccc21	.	.
C=CCNC(=O)NC(=O)COC(=O)CNS(=O)(=O)c1ccc(F)c(F)c1F	/	.
COc1cc(C(=O)OCC(C)=O)cc(NC(=O)c2ccco2)c1OC	/	.
SMILES	KCNQ2 enhance	KCNQ2 inh
O=C(NC(c1ccccc1)c1ccccc1)N1CCOCC1	/	.
COc1ccc(CCN(C)Cc2c(O)ccc3ccccc23)cc1OC	.	.
COc1ccc(OC)c(N2CC(O)(c3ccccc3)[N+]3=C2SCCC3)c1 (stereo not drawn)	/	.
CN1CCN(NC(=O)COc2cccc(C(F)(F)F)c2)CC1	/	.
Cc1ccc(C(C)NC(=O)c2ccncc2)cc1C (stereo not drawn)	.	.
COc1cccc(-c2nn(-c3ccc(C)cc3)cc2C(=O)N2CCc3cc(OC)c(OC)cc3C2)c1	.	-6.22
Cc1ccc(C)c(N=Nc2nc3ccccc3n2C)c1	.	-6
Cc1ccc(C)c(C(=O)C(C)OC(=O)CN2C(=O)NC3(CC(C)CC(C)(C)C3)C2=O)c1 (stereo not drawn)	.	.
O=C(c1ccccn1)N(Cc1ccco1)C1(C(=O)NC2CCCC2)CCCCC1	/	.
Cc1ccc(C(C(=O)NC2CCCCC2)N(CC2CCCO2)C(=O)CNC(=O)c2cccs2)cc1 (stereo not drawn)	/	.
Cc1ccccc1OCC(O)CN1CCN(CCN2C(=O)c3cccc4cccc(c34)C2=O)CC1 (stereo not drawn)	/	.
O=C(C/C=N/OCc1c(Cl)cccc1Cl)c1ccc(Cl)cc1	.	-7.4
COc1ccc(C(=O)NNC(=O)C(=O)NC2CCCCC2)cc1	.	.
Cc1ccc(-n2nnnc2CSc2nnc(-c3ccc(O)cc3)o2)cc1	/	.
O=C(N/N=C/c1ccncc1)c1cccs1	/	.
O=C1N(c2ccccc2)c2ccccc2C1(Cc1ccncc1)Cc1ccncc1	.	-5.6
Cc1[nH]n(-c2ccc(Cl)cc2)c(=O)c1/C=N/c1nnc(-c2ccccc2)s1	19.7	.
Cc1cccc(N2CCN(C(=O)c3c(-c4ccccc4Cl)noc3C)CC2)c1C	/	.
COC(=O)c1ccc(COC(=O)c2ccc(N(C)C)cc2)cc1	/	.
COc1ccc(N(C(=O)C(C)C)S(=O)(=O)c2ccc3ccccc3c2)cc1	/	.
Cc1cccc(N2CCN(C(=O)CSCc3c(C)noc3C)CC2)c1C	.	-6
